Sampled rows, rich in hits. Any-hit rate of the full collection: about 4.2%.
MITF TRPM1 HTS: MITF TRPM1 promoter activation in melanoma cells; hit rate 0.75% among 300,000; activation, % at 12.5 µM; AID 588334; SK-MEL-5 TRPM1-promoter luciferase, 24 h; % of positive control, neutral wells = 0;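 active = mean activation of at least 80% with every replicate also reaching 80%; inconclusive = mean reaches 80% but some replicate falls short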;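 note: 0% = neutral control wells and 100% = parthenolide positive control wells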
GAA850 FXN act: increases GAA850 frataxin promoter reporter activity | HEK293 lucGAA850 FXN promoter luciferase reporter, 24 h; percent of 10 µM SAHA response | activation, % at 6 µM | hit rate 0.56% among 360,000 | AID 540364;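 active = activation above the average of all compounds screened plus 3 SD, cutoff fixed separately per campaign, cut at about 7.5% in these data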;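 note: 0% = DMSO wells and 100% = 10 µM SAHA wells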
Wnt bcat act: activates Wnt/beta-catenin signaling in a reporter cell assay; AID 743398; activator, plate reader; hit rate 1.2% among 300,000; activation, % at 9.35 µM; in the data active = activation above about 30%, passing the limit was not always enough; inconclusive = no clear call, values can overlap the other calls;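 note: 0% = neutral control wells and 100% = positive control wells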
AHR activator: human AHR activation; P35869; AHR-responsive luciferase reporter cells, luminescence; activation, % at 5 µM; hit rate 2.5% among 320,000; AID 2796; in the data active = activation above about 47%;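 note: 0% = vehicle wells and 100% = reference agonist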
Target sequence (P35869 whole entry, looked up): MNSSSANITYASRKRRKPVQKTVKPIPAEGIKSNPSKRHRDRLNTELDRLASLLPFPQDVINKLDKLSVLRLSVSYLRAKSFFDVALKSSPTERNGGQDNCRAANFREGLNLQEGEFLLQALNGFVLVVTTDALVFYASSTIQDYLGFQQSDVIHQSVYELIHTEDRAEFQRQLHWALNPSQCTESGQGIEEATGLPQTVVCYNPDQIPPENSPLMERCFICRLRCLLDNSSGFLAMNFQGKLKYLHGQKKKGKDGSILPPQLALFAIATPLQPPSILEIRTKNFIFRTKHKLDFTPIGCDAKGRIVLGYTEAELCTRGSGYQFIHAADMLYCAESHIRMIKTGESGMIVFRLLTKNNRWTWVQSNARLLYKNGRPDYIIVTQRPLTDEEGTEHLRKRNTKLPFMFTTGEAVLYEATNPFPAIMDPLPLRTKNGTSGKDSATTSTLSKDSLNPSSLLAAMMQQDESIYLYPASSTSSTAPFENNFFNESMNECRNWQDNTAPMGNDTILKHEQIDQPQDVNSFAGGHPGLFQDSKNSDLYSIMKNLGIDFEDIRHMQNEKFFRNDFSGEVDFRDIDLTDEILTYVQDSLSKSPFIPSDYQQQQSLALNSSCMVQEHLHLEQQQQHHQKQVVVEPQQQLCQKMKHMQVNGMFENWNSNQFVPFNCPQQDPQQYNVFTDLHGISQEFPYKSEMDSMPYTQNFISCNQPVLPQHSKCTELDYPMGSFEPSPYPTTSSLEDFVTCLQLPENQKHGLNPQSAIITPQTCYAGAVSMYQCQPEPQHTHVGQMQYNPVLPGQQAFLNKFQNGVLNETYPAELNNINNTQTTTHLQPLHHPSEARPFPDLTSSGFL
esBAF inh: inhibitors of esBAF chromatin remodeling in mouse ES cells; Bmi1-luciferase knock-in reporter, 24 h; 100% = twice the neutral-well signal; reporter increase, % at 12.5 µM; hit rate 2% among 350,000; in the data active = activation above about 40%; inconclusive = no clear call, values can overlap the other calls;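 note: 0% = median of the plate's neutral control wells and 100% = double that signal; a rise in the Bmi1 reporter signal indicates esBAF inhibition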
The depositor's hits bear a star.

For CC(=O)NCCc1ccc(C(=O)COC(=O)c2cc(C)oc2C)cc1 the results were MITF TRPM1 HTS 17.2, GAA850 FXN act 5.2, Wnt bcat act 37.4*, AHR activator -2.4 and esBAF inh 8.4.
Screening O=C(c1cc(COc2cccc(C(F)(F)F)c2)on1)N1C[C@H]2CC[C@H]1C2 returned MITF TRPM1 HTS 65.1, GAA850 FXN act 2.9, Wnt bcat act 13.0, AHR activator 3.9 and esBAF inh 58.0*.
For O=C(C[C@H]1C[C@H]2c3cc(NC(=O)Nc4ccc(C(F)(F)F)cc4)ccc3O[C@H]2[C@@H](CO)O1)NCc1ccc2c(c1)OCO2 the results were esBAF inh -6.2.
CCn1c2ccccc2c2nnc(SCc3ccccc3)nc21 was read as GAA850 FXN act 4.8, Wnt bcat act -5.0, AHR activator 62.7* and esBAF inh 9.8.
Cc1cccc(N2CCc3c2nc2ccc(Br)cc2c3N)c1 was read as MITF TRPM1 HTS 24.2, GAA850 FXN act 2.1, Wnt bcat act 11.9, AHR activator 108.0* and esBAF inh 4.5.
C[C@@H]1CN([C@@H](C)CO)C(=O)c2cc(NS(=O)(=O)c3cn(C)cn3)ccc2O[C@H]1CN(C)C(=O)Nc1ccccc1 was read as esBAF inh 0.1.
Screening Nc1ccc2cn[nH]c2c1 returned MITF TRPM1 HTS -8.9, GAA850 FXN act 3.6, Wnt bcat act 3.0, AHR activator 48.6* and esBAF inh -2.5.
C/C(=N\NC(=O)c1ccc2c(c1)OCCO2)c1ccccc1 was read as GAA850 FXN act 3.3, Wnt bcat act 47.3*, AHR activator 10.9 and esBAF inh -44.1.
Screening CC(C)NC(=O)Nc1cccc2c1O[C@H](CN(C)Cc1ccccc1)[C@@H](C)CN([C@H](C)CO)C2=O returned esBAF inh -5.4.
`O=C(O)c1ccc(NC(=S)NC(=O)c2ccc3ccccc3c2)cc1` gave MITF TRPM1 HTS 2.0, GAA850 FXN act 2.4, Wnt bcat act 18.4, AHR activator 5.7 and esBAF inh 40.8*.
O=C(c1cc2cc(Br)ccc2o1)N1CCCC1 was read as MITF TRPM1 HTS 16.3, GAA850 FXN act 6.0, Wnt bcat act 7.0, AHR activator -10.4 and esBAF inh 38.6*.
Screening O=C(Nc1nc2ccccc2n1CCN1CCCCC1)c1ccc(Cl)cc1 returned AHR activator 11.0.
For COCC#Cc1cnc2c(c1)C(=O)N([C@@H](C)CO)C[C@H](C)[C@H](CN(C)C(=O)Nc1cc(F)ccc1F)O2 the results were esBAF inh 7.1.
For Cc1nc2nc(SCC(=O)c3cccc([N+](=O)[O-])c3)[nH]c2cc1Br the results were MITF TRPM1 HTS 2.5, GAA850 FXN act 5.5, Wnt bcat act 4.6 and AHR activator 56.8*.
`Cc1ccc(-c2csc(C(C#N)=C3CCCC3)n2)cc1` gave MITF TRPM1 HTS 97.8*, GAA850 FXN act 4.3, Wnt bcat act 22.9, AHR activator -1.8 and esBAF inh 49.2*.
`O=C(NCc1ccccc1)[C@H]1[C@H](CO)[C@H]2Cn3c(cccc3=O)[C@@H]1N2C(=O)CC1CC1` gave esBAF inh 2.0.
CCc1n[nH]c(=S)n1/N=C/c1ccccc1OCc1ccc(Cl)cc1 was read as MITF TRPM1 HTS 8.8, GAA850 FXN act 0.3, Wnt bcat act 9.3 and AHR activator 66.5*.
CN1CCN(C(=O)c2cccc(-c3ccc4nccn4c3)c2)CC1 was read as GAA850 FXN act 1.8, Wnt bcat act 1.9 and esBAF inh -5.6.
Screening C[C@H](CO)N1C[C@H](C)[C@H](CN(C)Cc2ccc(C(F)(F)F)cc2)Oc2c(NC(=O)NC3CCCCC3)cccc2C1=O returned esBAF inh 5.8.
For CC(=O)N1CCN(C(=O)c2cc3ccccc3o2)CC1 the results were MITF TRPM1 HTS 4.2, GAA850 FXN act -1.1, Wnt bcat act -1.5, AHR activator 0.8 and esBAF inh 2.2.
`COc1ccc(C(=O)OCC(=O)c2ccc[nH]2)cc1` gave MITF TRPM1 HTS 76.5, GAA850 FXN act 3.1, Wnt bcat act 26.0, AHR activator 0.2 and esBAF inh 51.3*.
C[C@H](CO)N1C[C@H](C)[C@H](CN(C)C(=O)c2ccc(F)cc2)Oc2ncc(C#C[C@@H](C)O)cc2C1=O was read as esBAF inh 1.7.
For COc1ccc2nc(NNC(=O)c3cc(=O)c4ccccc4o3)sc2c1 the results were MITF TRPM1 HTS -7.3, GAA850 FXN act -2.2, Wnt bcat act 9.5, AHR activator 73.4* and esBAF inh 11.4.
C[C@@H]1CCCCO[C@@H](CN(C)C(=O)Nc2ccc(C(F)(F)F)cc2)[C@H](C)CN([C@H](C)CO)C(=O)c2cc(NC(=O)NC3CCCCC3)ccc2O1 was read as esBAF inh 6.8.
C[C@H](CO)N1C[C@H](C)[C@H](CN(C)C)Oc2ccc(NC(=O)CCCCCC(=O)Nc3ccccc3N)cc2CC1=O was read as esBAF inh 0.0.
CCCC(=O)Nc1ccc2c(c1)C(=O)N(C)[C@@H]1CC[C@@H](CC(=O)NCCc3ccncc3)O[C@H]1CO2 was read as esBAF inh 0.1.
Screening O=C(Nc1ccc2ccccc2c1)c1ccccc1Cl returned GAA850 FXN act -0.5, Wnt bcat act 43.9* and esBAF inh -5.5.
`CCCNC(=O)C[C@@H]1CC[C@@H]2[C@@H](COc3ccc(NC(=O)CCC)cc3C(=O)N2C)O1` gave esBAF inh -7.5.
`Cc1[nH]c2ccccc2c1/C=N/NC(=O)c1cccs1` gave MITF TRPM1 HTS 9.7, GAA850 FXN act 4.0, Wnt bcat act 1.3 and AHR activator 74.0*.
Screening Cc1ccccc1NC(=O)c1onc2c1CCCC2 returned MITF TRPM1 HTS 75.2, GAA850 FXN act 5.0, Wnt bcat act -0.4, AHR activator 6.0 and esBAF inh 26.6.
`Cc1cc(C(=O)O)ccc1N/C=C1\CCCC(C)C1=O` (stereo not drawn) gave MITF TRPM1 HTS -4.8, GAA850 FXN act 3.4, Wnt bcat act 13.0, AHR activator 1.3 and esBAF inh 63.5*.
`CN(C)C=NC(=O)c1cc(C(=O)c2ccc(C(C)(C)C)cc2)c[nH]1` gave MITF TRPM1 HTS 86.1*, GAA850 FXN act 7.1, Wnt bcat act 14.6 and AHR activator 25.2.
For Cc1c(O)ccc(C(=O)COc2ccc(F)cc2)c1O the results were MITF TRPM1 HTS inconclusive, GAA850 FXN act 2.4, AHR activator -4.6 and esBAF inh 79.7*.
For CCC(=O)Nc1ccc2c(c1)C(=O)N(C)[C@@H]1CC[C@@H](CC(=O)NCCCN(C)C)O[C@@H]1CO2 the results were esBAF inh 8.5.
Cc1c(C(=O)N2CCN(C)CC2)oc2c1C(=O)CC(C)(C)C2 was read as MITF TRPM1 HTS 1.9, GAA850 FXN act 0.3, Wnt bcat act -0.5, AHR activator 3.0 and esBAF inh -1.8.
For Cc1nn(C)c(C)c1/C=C/C(=O)c1cccs1 the results were GAA850 FXN act 1.5, Wnt bcat act 39.1*, AHR activator -0.5 and esBAF inh 18.7.
Screening CCn1ncc(/C=N/NC(=O)c2ccc3c(c2)OCO3)c1C returned MITF TRPM1 HTS -16.6, GAA850 FXN act -3.4, Wnt bcat act -4.2, AHR activator 31.2 and esBAF inh 30.7.
